{"source": "the supplement of paper PMC12669032", "note": "“And” between values parts separate entries of the source, which are not always exact repeats. Equal values may be shown once. Unmarked numbers belong to inactive results.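 How the source made its calls: active = AUC reduced over 20% with Padj below 0.05 in at least 2 of 3 replicates; inactive = otherwise.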", "data": [{"tested_on": "Bacteroides clarus", "assay": "growth AUC relative to DMSO control (median of replicates) (fraction); higher = more growth (less inhibition), active = hit call of the paper", "settings": "20 µM; 24 h", "outline": "(§1)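 OD600 was recorded every hour for 24 h in anaerobic monocultures of gut bacteria kept at 37 °C in mGAM, seeded at OD600 0.05 and given 20 µM compound in 1% DMSO. The area under each growth curve was scaled to the plate median of solvent-only wells, or to row and column medians for the industrial chemical plate. Before this step, the minimum OD was set to 0. Reported values are medians of three biological replicates run on separate days.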", "values": [{"smiles": "Cc1cccc(C)c1N", "growth AUC": 0.973}, {"smiles": "C=CCOC(=O)C(C)(C)OC(=O)c1cc(-n2c(=O)cc(C(F)(F)F)n(C)c2=O)ccc1Cl", "growth AUC": 1.01}, {"smiles": "CCOP(=O)(NC(C)C)Oc1ccc(S(C)(=O)=O)c(C)c1", "note": "(stereo not drawn)", "growth AUC": 1.04}, {"smiles": "Cc1cc(OC(=O)N(C)C)nn1C(=O)N(C)C", "growth AUC": 0.992}, {"smiles": "CCCCCCCCSC(=O)Oc1cc(Cl)nnc1-c1ccccc1", "growth AUC": 0.983}, {"smiles": "CC1(C(=O)Nc2ccc(O)c(Cl)c2Cl)CCCCC1", "growth AUC": 0.954}, {"smiles": "CC(Oc1ccc(Oc2ccc(Cl)cc2Cl)cc1)C(=O)O", "note": "(racemic)", "growth AUC": 0.875}, {"smiles": "C[Si](Cn1cncn1)(c1ccc(F)cc1)c1ccc(F)cc1", "growth AUC": 0.907}, {"smiles": "CN(C)C1CSSSC1.O=C(O)C(=O)O", "growth AUC": 0.974}, {"smiles": "COP(=S)(OC)SCn1nnc2ccccc2c1=O", "growth AUC": 0.977}, {"smiles": "CCSC(=O)N1CCCCCC1", "growth AUC": 0.974}, {"smiles": "O=C(O)c1c(Cl)ccc2cc(Cl)cnc12", "growth AUC": 0.983}, {"smiles": "CCCSP(=S)(OCC)Oc1ccc(SC)cc1", "note": "(stereo not drawn)", "growth AUC": 0.958}, {"smiles": "Cc1cc(C(F)(C(F)(F)F)C(F)(F)F)ccc1NC(=O)c1cccc(I)c1C(=O)NC(C)(C)CS(C)(=O)=O", "growth AUC": 1.2}, {"smiles": "Cc1cc(Cl)ccc1O", "growth AUC": 1.03}, {"smiles": "COc1cc(OC)nc(NC(=O)NS(=O)(=O)c2ncccc2C(=O)N(C)C)n1", "growth AUC": 0.98}, {"smiles": "Cc1cccc2sc3nncn3c12", "growth AUC": 0.965}, {"smiles": "CCC(C)c1cc([N+](=O)[O-])cc([N+](=O)[O-])c1O", "note": "(stereo not drawn)", "growth AUC": 0.879}, {"smiles": "CCOP(=S)(OCC)SCSC(C)(C)C", "growth AUC": 1.01}, {"smiles": "CCNc1nc(Cl)nc(NC(C)(C)C#N)n1", "growth AUC": 0.983}, {"smiles": "Cc1ccccc1C(=O)Nc1cccc(OC(C)C)c1", "growth AUC": 0.992}, {"smiles": "N#CN=C1SCCN1Cc1ccc(Cl)nc1", "growth AUC": 1}, {"smiles": "COP(=O)(OC)Oc1ccc(S(C)=O)c(C)c1", "note": "(stereo not drawn)", "growth AUC": 0.95}, {"smiles": "COCC(=O)N(c1c(C)cccc1C)[C@H](C)C(=O)OC", "growth AUC": 1.04}, {"smiles": "CC(=NC#N)N(C)Cc1ccc(Cl)nc1", "growth AUC": "1.02 and 0.96"}, {"smiles": "CC1(C)C(C(=O)OC(C#N)c2cccc(Oc3ccccc3)c2)C1(C)C", "note": "(stereo not drawn)", "growth AUC": 0.991}, {"smiles": "CNC(=O)Oc1cc(C)c(N(C)C)c(C)c1", "growth AUC": 0.971}, {"smiles": "CN(C)C(=S)SSC(=S)N(C)C", "growth AUC": 0.967}, {"smiles": "CCOP(=S)(OCC)SCn1nnc2ccccc2c1=O", "growth AUC": 0.993}, {"smiles": "[CH3][Hg][Cl]", "growth AUC": 0.837}, {"smiles": "CCCCc1c(C)nc(NCC)nc1OS(=O)(=O)N(C)C", "growth AUC": 0.967}, {"smiles": "CC1(C)[C@H](/C=C(\\Cl)C(F)(F)F)[C@@H]1C(=O)O[C@@H](C#N)c1cccc(Oc2ccccc2)c1", "growth AUC": 0.994}, {"smiles": "CCCN(CCOc1c(Cl)cc(Cl)cc1Cl)C(=O)n1ccnc1", "growth AUC": 0.967}, {"smiles": "CCOP(=S)(OCC)Oc1cc(Cl)c(Br)cc1Cl", "growth AUC": 0.94}, {"smiles": "C/C(=N\\NC(=O)Nc1cc(F)cc(F)c1)c1ncccc1C(=O)[O-].[Na+]", "growth AUC": 1.01}, {"smiles": "C1=Cc2cccc3cccc1c23", "growth AUC": 0.996}, {"smiles": "CCc1ccc(C(=O)NN(C(=O)c2cc(C)cc(C)c2)C(C)(C)C)cc1", "growth AUC": 0.993}, {"smiles": "C#CCOc1ccc(CCNC(=O)C(OCC#C)c2ccc(Cl)cc2)cc1OC", "note": "(stereo not drawn)", "growth AUC": 0.948}, {"smiles": "COC(=O)c1ccccc1S(=O)(=O)NC(=O)Nc1nc(C)nc(OC)n1", "growth AUC": 0.982}]}, {"tested_on": "Bacteroides dorei", "assay": "growth AUC relative to DMSO control (median of replicates) (fraction); higher = more growth (less inhibition), active = hit call of the paper", "settings": "20 µM; 24 h", "outline": "as §1", "values": [{"smiles": "Cc1cccc(C)c1N", "growth AUC": 1.01}, {"smiles": "C=CCOC(=O)C(C)(C)OC(=O)c1cc(-n2c(=O)cc(C(F)(F)F)n(C)c2=O)ccc1Cl", "growth AUC": 0.969}, {"smiles": "CCOP(=O)(NC(C)C)Oc1ccc(S(C)(=O)=O)c(C)c1", "note": "(stereo not drawn)", "growth AUC": 1.04}, {"smiles": "Cc1cc(OC(=O)N(C)C)nn1C(=O)N(C)C", "growth AUC": 0.968}, {"smiles": "CCCCCCCCSC(=O)Oc1cc(Cl)nnc1-c1ccccc1", "growth AUC": 0.99}, {"smiles": "CC1(C(=O)Nc2ccc(O)c(Cl)c2Cl)CCCCC1", "growth AUC": 0.995}, {"smiles": "CC(Oc1ccc(Oc2ccc(Cl)cc2Cl)cc1)C(=O)O", "note": "(racemic)", "growth AUC": 0.997}, {"smiles": "C[Si](Cn1cncn1)(c1ccc(F)cc1)c1ccc(F)cc1", "growth AUC": 0.854}, {"smiles": "CN(C)C1CSSSC1.O=C(O)C(=O)O", "growth AUC": 1.17}, {"smiles": "COP(=S)(OC)SCn1nnc2ccccc2c1=O", "growth AUC": 0.877}, {"smiles": "CCSC(=O)N1CCCCCC1", "growth AUC": 1}, {"smiles": "O=C(O)c1c(Cl)ccc2cc(Cl)cnc12", "growth AUC": 0.992}, {"smiles": "CCCSP(=S)(OCC)Oc1ccc(SC)cc1", "note": "(stereo not drawn)", "growth AUC": 1}, {"smiles": "Cc1cc(C(F)(C(F)(F)F)C(F)(F)F)ccc1NC(=O)c1cccc(I)c1C(=O)NC(C)(C)CS(C)(=O)=O", "growth AUC": 1}, {"smiles": "Cc1cc(Cl)ccc1O", "growth AUC": 1.01}, {"smiles": "COc1cc(OC)nc(NC(=O)NS(=O)(=O)c2ncccc2C(=O)N(C)C)n1", "growth AUC": 0.957}, {"smiles": "Cc1cccc2sc3nncn3c12", "growth AUC": 1.04}, {"smiles": "CCC(C)c1cc([N+](=O)[O-])cc([N+](=O)[O-])c1O", "note": "(stereo not drawn)", "growth AUC": 0.902}, {"smiles": "CCOP(=S)(OCC)SCSC(C)(C)C", "growth AUC": 0.963}, {"smiles": "CCNc1nc(Cl)nc(NC(C)(C)C#N)n1", "growth AUC": 1.04}, {"smiles": "Cc1ccccc1C(=O)Nc1cccc(OC(C)C)c1", "growth AUC": 1}, {"smiles": "N#CN=C1SCCN1Cc1ccc(Cl)nc1", "growth AUC": 0.967}, {"smiles": "COP(=O)(OC)Oc1ccc(S(C)=O)c(C)c1", "note": "(stereo not drawn)", "growth AUC": 1}, {"smiles": "COCC(=O)N(c1c(C)cccc1C)[C@H](C)C(=O)OC", "growth AUC": 1.04}, {"smiles": "CC(=NC#N)N(C)Cc1ccc(Cl)nc1", "growth AUC": "0.993 and 1.01"}, {"smiles": "CC1(C)C(C(=O)OC(C#N)c2cccc(Oc3ccccc3)c2)C1(C)C", "note": "(stereo not drawn)", "growth AUC": 0.996}, {"smiles": "CNC(=O)Oc1cc(C)c(N(C)C)c(C)c1", "growth AUC": 1.04}, {"smiles": "CN(C)C(=S)SSC(=S)N(C)C", "growth AUC": 0.961}, {"smiles": "CCOP(=S)(OCC)SCn1nnc2ccccc2c1=O", "growth AUC": 1.01}, {"smiles": "[CH3][Hg][Cl]", "growth AUC": 0.96}, {"smiles": "CCCCc1c(C)nc(NCC)nc1OS(=O)(=O)N(C)C", "growth AUC": 0.909}, {"smiles": "CC1(C)[C@H](/C=C(\\Cl)C(F)(F)F)[C@@H]1C(=O)O[C@@H](C#N)c1cccc(Oc2ccccc2)c1", "growth AUC": 0.972}, {"smiles": "CCCN(CCOc1c(Cl)cc(Cl)cc1Cl)C(=O)n1ccnc1", "growth AUC": 0.941}, {"smiles": "CCOP(=S)(OCC)Oc1cc(Cl)c(Br)cc1Cl", "growth AUC": 1.02}, {"smiles": "C/C(=N\\NC(=O)Nc1cc(F)cc(F)c1)c1ncccc1C(=O)[O-].[Na+]", "growth AUC": 0.77}, {"smiles": "C1=Cc2cccc3cccc1c23", "growth AUC": 1.02}, {"smiles": "CCc1ccc(C(=O)NN(C(=O)c2cc(C)cc(C)c2)C(C)(C)C)cc1", "growth AUC": 0.987}, {"smiles": "C#CCOc1ccc(CCNC(=O)C(OCC#C)c2ccc(Cl)cc2)cc1OC", "note": "(stereo not drawn)", "growth AUC": 0.957}, {"smiles": "COC(=O)c1ccccc1S(=O)(=O)NC(=O)Nc1nc(C)nc(OC)n1", "growth AUC": 1.01}]}]}
